Inconclusive results are not listed. A number with no mark means an inactive call. Active and inactive are the calls of the source. Calls follow the shape of the dose curve; as a rule, active = well fitted inhibition curve with a large enough effect in the signal ratio in the repeat runs (not every such curve was filed as active); inconclusive = weak or mixed curves, or effect the other way; inactive = no such curve, though single readings can be large or run the other way; the % refers to the signal ratio.
% is scaled to controls: 0 for no effect and ±100 for the full control effect.

Sequence of Glucocorticoid receptor (Homo sapiens) (P04150 whole entry, looked up): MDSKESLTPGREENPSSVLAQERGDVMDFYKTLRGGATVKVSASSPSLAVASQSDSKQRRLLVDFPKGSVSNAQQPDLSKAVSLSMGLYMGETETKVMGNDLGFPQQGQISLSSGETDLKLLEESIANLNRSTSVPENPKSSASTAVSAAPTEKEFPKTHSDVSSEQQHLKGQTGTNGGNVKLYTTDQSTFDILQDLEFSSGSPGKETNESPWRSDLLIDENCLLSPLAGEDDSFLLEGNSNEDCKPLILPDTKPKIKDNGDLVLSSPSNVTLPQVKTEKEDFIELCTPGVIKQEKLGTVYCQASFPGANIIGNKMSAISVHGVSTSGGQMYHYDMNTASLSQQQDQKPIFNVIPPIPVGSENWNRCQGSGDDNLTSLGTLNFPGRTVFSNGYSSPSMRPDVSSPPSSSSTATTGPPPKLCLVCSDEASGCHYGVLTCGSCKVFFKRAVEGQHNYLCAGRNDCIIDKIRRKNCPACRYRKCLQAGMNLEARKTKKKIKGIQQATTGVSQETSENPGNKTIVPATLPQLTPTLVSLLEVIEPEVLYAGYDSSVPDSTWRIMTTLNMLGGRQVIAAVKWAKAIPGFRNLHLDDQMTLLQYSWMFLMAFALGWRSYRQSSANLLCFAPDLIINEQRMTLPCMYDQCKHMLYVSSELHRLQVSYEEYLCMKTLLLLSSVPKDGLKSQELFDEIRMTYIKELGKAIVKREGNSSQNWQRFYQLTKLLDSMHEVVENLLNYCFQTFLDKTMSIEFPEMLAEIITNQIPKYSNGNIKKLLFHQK

For the test, the target named is Glucocorticoid receptor (Homo sapiens) (UniProt P04150). As to the kind of experiment: qHTS assay to identify small molecule antagonists of the glucocorticoid receptor (GR) signaling pathway (AID 720692). As to conditions: GR-bla HeLa, beta-lactamase FRET ratio, dexamethasone-stimulated, 18 h; series mostly up to 58.5 µM. An excerpt:
U.S. Tox21 Program National Center for Advancing Translational Sciences [NCATS] NIH Chemical Genomics Center [NCGC] U.S. Environmental Protection Agency [EPA] National Institutes of Environmental Health Sciences [NIEHS] National Toxicology Program [NTP] U.S. Food and Drug Administration [FDA] Tox21 Assay Overview: The Glucocorticoid receptor (GR) is one of the members of the nuclear receptor family of ligand-dependent transcription factors. GR plays a critical role in carbohydrate, protein and lipid metabolisms and programmed cell death. CellSensor GR-bla HeLa cell line (Invitrogen) contains a beta-lactamase reporter gene under the control of the glucocorticoid response element stably integrated into HeLa cells, a cervical cancer cell line that expresses glucocorticoid receptor. The activation of the reporter gene under culture conditions can be detected by fluorescence intensity. This cell line has been used to screen the Tox21 10K compound library and to identify the compounds that inhibit the GR signaling.
Tox21 Assay Protocol Summary: The GR-bla HeLa cells were dispensed at 1500 cells/5 ul/well in 1536-well black wall/clear bottom plates using a Multidrop Combi (ThermoFisher Scientific, Waltham, MA) dispenser. After the assay plates were incubated at a 37 C/5% CO2 incubator for 4 hours, 23 nL of compounds dissolved in DMSO, positive controls or DMSO only was transferred to the assay plate by a pintool station (Kalypsys, San Diego, CA), followed by addition of 1 uL of dexamethasone (5 nM, final concentration in the well). The plates were incubated at 37 C for 18 hours. After 1 uL of LiveBLAzerTM B/G FRET substrate was added using a Flying Reagent Dispenser (Aurora Discovery, San Diego, CA), the plates were incubated at room temperature for 2 hours, and fluorescence intensity was measured by an Envision plate reader (PerkinElmer, Shelton, CT).
For orientation: In qHTS, concentration-response curves come from the screen itself.
Regarding `C[Si](C)=O`, the activity change, negative = inhibition was 3.35% [at 7.04 µM].

`Nc1ccc([N+](=O)[O-])c(N)c1`: the result was inactive.

With `CN(C)C(=O)CNC(=O)Cc1ccccc1`, the result was inactive.

`O=C1O[C@@H]2[C@@H](O)[C@H](O)O[C@@H]2[C@H]1O`: the outcome was inactive.

`COc1cc(C(=S)N2CCOCC2)cc(OC)c1OC`: the outcome was inactive.

Turning to `CC(=O)Nc1ccc(S(=O)(=O)Nc2ccc([N+](=O)[O-])cc2)cc1`, the result was inactive.

With `CCCCCCOC(=O)CC`, the outcome was inactive.

Turning to `ClCCCl`, the outcome was inactive.

Take `OCCCCC(O)CO` (stereo not given): the result was inactive.

In the case of `CC(C)c1ccc2cc(C(C)C)ccc2c1`, the outcome was inactive.

For `CCN(CC)CC(=O)Nc1c(C)cccc1C`, the outcome was inactive.

As for `CCN(C)C(=O)Oc1cccc([C@H](C)N(C)C)c1`, the outcome was inactive.

Turning to `CC(=O)c1sc(C)nc1C`, the result was inactive.

Regarding `N[C@@H](COP(=O)(O)O)C(=O)O`, the outcome was inactive.

With `On1nnc2ccccc21`, the result was inactive.

`CCCCOCCOC(=O)COc1nc(Cl)c(Cl)cc1Cl`: the outcome was inactive.

`C[C@@H](Oc1ccc(CNC(=O)c2cccnc2Oc2ccc3c(c2)OCO3)c(F)c1)C(=O)O`: the result was inactive.

Regarding `CCOCCOCCOCC`, the outcome was inactive.

Regarding `O=C(OCC1(COC(=O)c2cccnc2)CCCC(COC(=O)c2cccnc2)(COC(=O)c2cccnc2)C1O)c1cccnc1`, the result was inactive.

For the molecule `CCCCCCCCCC(C)=O`, the outcome was inactive.

Regarding `CNC(=O)[C@H]1O[C@@H](n2cnc3c(NCc4cc(Cl)ccc4OCc4cc(C)no4)ncnc32)[C@H](O)[C@@H]1N`, the result was inactive.

`CC(=O)/C=C/C1C(C)=CCC(C)C1(C)C` (stereo not given): the outcome was inactive.

With `CC(=O)N[C@@H](CCC(=O)O)C(=O)O`, the outcome was inactive.

As for `Nc1cccc(O)c1`, the result was inactive.

In the case of `Cc1ccc2c(c1)OCC(=O)CO2`, the outcome was inactive.

Regarding `Cc1cc(NC(=O)C2=C(O)c3ccccc3S(=O)(=O)N2C)no1`, the result was inactive.

Turning to `CN(C)c1ccc(C=O)cc1`, the outcome was inactive.

With `O=C(O)c1ccc(Cl)cc1Cl`, the result was inactive.

For the molecule `CC(=C(CCOC(=O)C(C)C)SSC(CCOC(=O)C(C)C)=C(C)N(C=O)Cc1cnc(C)nc1N)N(C=O)Cc1cnc(C)nc1N`, the outcome was inactive.

`Cc1cc(Cl)c(C)cc1Cl`: the outcome was inactive.

On to `COP(=O)(OC)OC(c1ccc(Cl)cc1)P(=O)(OC)OC` (stereo not given), for which the result was inactive.

Consider `Cc1cc(C(C)(C)C)c(O)c(C)c1CC1=NCCN1`, for which the outcome was inactive.

In the case of `CC(CC=O)CCCC(C)(C)O` (stereo not given), the result was inactive.

In the case of `C[Si](C)(C)C`, the outcome was inactive.

On to `CN(C)CCOCCO`, for which the result was inactive.

As to `COC(=O)CCc1ccc(OCC(O)CNC(C)C)cc1` (stereo not given), the outcome was inactive.

With `CCCCNC1CC(C)(C)NC(C)(C)C1`, the outcome was inactive.

`O=C(O)CCSSCCC(=O)O`: the result was inactive.

`CCCCCCN`: the result was inactive.

Take `Cc1ccccc1N=O`: the result was inactive.
